Assay outcomes as filed in PubChem.
Hits are enriched below; roughly 0.95% of the tested compounds scored in any of these assays.
A488 fluor: compound autofluorescence in A488 spectral region; compound autofluorescence, A488 spectral region, dye equivalency; Compound Type: qHTS ECL - MLSMR; AID 591; 59,000 tested, 0.1% active; max dye equivalency, M
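Readout is A488 dye-equivalent concentration, calibrated by a per-plate six-point Alexa 488 series. Compounds in 100 mM Tris buffer pH 8.0 were incubated 15 min at room temperature. Plates were imaged using 480 nm excitation/540 nm emission filters.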
Fluorescein fluor: compound fluoresces in the fluorescein spectral region; Compound autofluorescence, 480/540 nm, fluorescein-equivalent; hits give high values; max fluorescein-equivalent concentration, M; 59,000 tested, 0.91% active; AID 593; in the data active means max fluorescein-equivalent concentration above about 10 nM; inconclusive means between about 1.1 nM and that limit
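Autofluorescence profiling; 100 mM Tris, pH 8.0; incubation 15 min at RT; ex/em 480/540 nm; result as fluorescein-equivalent concentration.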
Resorufin autofl: resorufin region autofluorescence; max dye-equivalent concentration, M; Compound fluorescence, resorufin region 547/598 nm, buffer; hits give high values; 59,000 tested, 0.04% active; AID 588
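Read-out: intrinsic compound fluorescence at ex 547/em 598 nm after 15 min at RT in pH 8.0 Tris (100 mM). Values expressed as resorufin-equivalent concentration from per-plate standard series.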
A647 fluor: A647 region autofluorescence | Compound fluorescence, A647 channel (570/671 nm), Tris buffer | max dye-equivalent concentration, M | 59,000 tested, under 10 active;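 further: values scaled relative to a standard on each plate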
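Fluorescence read (570 nm ex, 671 nm em) after 15 min RT incubation of compounds in 100 mM Tris buffer, pH 8.0; values expressed as dye-equivalent concentration against a six-point A647 standard series on each plate.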
TexasRed autofl: compounds fluorescent in Texas Red spectral region. max dye-equivalent concentration, M. Compound fluorescence, Texas Red channel, 547/618 nm; hits give high values. 59,000 tested, 0.06% active; in the data active means max dye-equivalent concentration above about 10 nM; inconclusive means between about 1.1 nM and that limit
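Compound fluorescence was read after 15 min at room temperature in 100 mM Tris, pH 8.0, using 547 nm excitation and 618 nm emission across a concentration series. It was expressed as Texas Red dye-equivalent concentration from an on-plate standard curve.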
Rhodamine autofl: compound fluoresces in the rhodamine spectral region; AID 594; 59,000 tested, 0.05% active; max dye-equivalent concentration, M; Rhodamine-region fluorescence, 547/598 nm, Tris buffer; hits give high values; in the data active means max dye-equivalent concentration above about 11 nM; inconclusive means between about 1.1 nM and that limit
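Intrinsic compound fluorescence, ex 547 / em 598 nm, CCD imager. Tris 100 mM pH 8.0; 15 min RT. Output = rhodamine dye-equivalent concentration at each compound concentration.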
Numbers without * were called inactive; i = inactive; ? = inconclusive; ! = a repeat was not active. Unless noted, how the calls were made is not given here.

SMILES	A488 fluor	Fluorescein fluor	Resorufin autofl	A647 fluor	TexasRed autofl	Rhodamine autofl
CO[C@@H]1/C=C\O[C@]2(C)Oc3c(C)c(O)c4c(O)c(c(/C=N\N5CCN(C)CC5)c(O)c4c3C2=O)NC(=O)/C(C)=C\C=C/[C@H](C)[C@H](O)[C@H](C)[C@H](O)[C@H](C)[C@H](OC(C)=O)[C@@H]1C	i	i	i	1e-09	i	i
COc1ccc2c(c1)[n+]([O-])c(/C(C)=N/NC(N)=S)c(C)[n+]2[O-]	i	?	i	1e-09	?	i
N#Cc1c(N2CCCCC2)nc(N2CCCCC2)c2c1CCN(Cc1ccccc1)C2	?	4.8e-08M*	i	1.3e-09	i	i
O=C1C2CC=C(Cl)CC2C(=O)N1CNc1ccccn1 (stereo unspecified)	i	i	i	3.8e-09	i	i
Nc1nc(Cn2nnc(-c3ccccc3F)n2)nc(N2CCOCC2)n1	i	i	i	1.8e-08	i	i
c1ccc2c(-c3ccncc3)c[nH]c2c1	i	?	i	1e-09	i	i
CCOC(=O)N1CC=C2C(C#N)=C(N)C(C#N)(C#N)[C@H](c3ccccc3OCC)[C@H]2C1	i	?	i	3.7e-09	?	i
CCN1C(=O)/C(=C/N2CCc3ccccc32)SC1=S	1.3e-08M*	2.2e-07M*	i	1.3e-08	i	i
O=c1c(-c2ccc(Cl)cc2)[n+]([O-])c2ccccc2n1O	i	1.6e-08M*	i	1e-09	i	i
COC(=O)N1CCC2(CCN(C(=O)Nc3ccc(OC)cc3)CC2)CC1	i	1.5e-08M*	i	2.1e-08	i	i
CC(C)(C)OC(=O)N1CC=C2C(C#N)=C(N)C(C#N)(C#N)[C@H](c3cccnc3)[C@H]2C1	i	?	i	7.7e-08	i	i
COc1cc2c(cc1OC)CN(C(=O)CSc1nc(N)c(C#N)cc1C#N)CC2	i	1.9e-08M*	i	1.5e-09	?	i
CCn1nc(C)c(/C=C2\CCCC3=C2OC(N)=C(C#N)C3c2c(C)nn(CC)c2C)c1C (stereo unspecified)	i	2.4e-08M*	i	1e-09	i	i
C[C@@]12CCC(=O)C=C1CC[C@H]1[C@@H]2[C@@H](O)C[C@]2(C)[C@@H]1CC[C@@]2(O)C(=O)CO	i	?	i	2.2e-08	i	i
CC1CN(c2nc3ccccc3nc2C(C#N)C(=O)NC2CCCCC2)CC(C)O1 (stereo unspecified)	1.4e-08M*	2.9e-07M*	i	1e-09	i	i
CCOC(=O)c1csc(NC(=O)CSc2nnnn2-c2ccc(OCC)cc2)n1	i	2.3e-08M*	i	1e-09	i	i
CCOC(=O)CSC1=NC(=O)CS1	i	2e-08M*	i	1e-09	i	i
C=C1CC[C@@H]2[C@](C)(CC[C@@H](O)[C@]2(C)CO)[C@@H]1C/C=C1/C(=O)OC[C@H]1O	i	i	i	3e-09	i	i
O=C(O)c1ccc2c(c1)NC(=O)C(N1CCCC1)S2 (stereo unspecified)	i	1.1e-08M*	i	4.1e-08	i	i
Cc1cccc(N=c2oc3cc(O)ccc3cc2C(N)=O)c1	i	1.2e-08M*	i	1.9e-08	i	i
CC1(C)CCC[C@@]2(C)[C@@H]1CC[C@]1(C)OC(=O)C[C@@H]21	i	i	i	1e-09	i	i
Cc1ccc(-c2c3c(=O)n(C)c(=O)n(C)c3cn2N2CCOCC2)cc1	i	?	i	5.9e-09	i	i
CC(C)OC(=O)CC(=O)c1sc2nc3c(cc2c1N)CN(C)CC3	?	1.9e-07M*	i	2.6e-08	i	i
C[C@@H]1C(=O)O[C@H]2[C@@H](O)[C@@]34[C@H]5C[C@H](C(C)(C)C)[C@@]36[C@H](OC(=O)[C@@H]6O)O[C@@]4(C(=O)O5)[C@@]12O	i	i	i	2.8e-09	i	i
CN1CCc2c(sc3c2C(=O)NC(c2ccc4c(c2)OCO4)N3)C1 (stereo unspecified)	i	?	i	2.3e-08	?	i
SMILES	A488 fluor	Fluorescein fluor	Resorufin autofl	A647 fluor	TexasRed autofl	Rhodamine autofl
O=C1c2cccc3c(N4CCCCC4)ccc(c23)C(=O)N1c1ccccn1	1.3e-08M*	2.7e-07M*	i	2.3e-09	i	i
CN(C)c1ncc2nc(-c3cccs3)c(=O)n(CCC#N)c2n1	?	3.7e-08M*	i	9.3e-09	i	i
CN(C)c1ncc2nc(CCc3ccccc3)c(=O)n(Cc3ccc(F)cc3)c2n1	i	i	i	1e-09	i	i
CCNC(=O)[C@@H]1O[C@@H](n2cnc3c(N)nc(NCCc4ccc(CCC(=O)O)cc4)nc32)[C@H](O)[C@@H]1O	i	i	i	3.7e-09	?	i
CCCn1c(O)c(CN2CCCCC2)c(C)c(C#N)c1=O	i	1.5e-08M*	i	1.4e-09	?	i
CN(C)c1ncc2nc(-c3cccs3)c(=O)n(C)c2n1	i	1.5e-08M*	i	1.5e-08	i	i
C[C@H]1[C@H](C)CC[C@@]2(C(=O)O)CC[C@]3(C)C(=CC[C@H]4[C@@]5(C)C[C@@H](O)[C@H](O)[C@@](C)(CO)[C@@H]5CC[C@@]43C)[C@@H]12	i	i	i	1e-09	i	i
O[C@@H](c1cc(C(F)(F)F)nc2c(Cl)cc(Cl)cc12)[C@@H]1CCCCN1	i	i	i	1.9e-08	i	i
C=C1CC[C@@H](O)C/C1=C/C=C1\CCC[C@]2(C)[C@@H]1CC[C@H]2[C@@H](C)/C=C\[C@@H](C)C(C)C	i	i	i	1e-09	i	i
CCOC(=O)N1CC=C2C(C#N)=C(N)C(C#N)(C#N)[C@H](c3ccsc3)[C@H]2C1	i	?	i	8e-09	?	i
CCCOc1ccc(/C=c2\sc3nc(-c4ccco4)nn3c2=O)cc1OCC	?	3.2e-08M*	i	1.5e-08	i	i
CN(C)C=Nc1c(Br)cc(Br)c2nonc12	?	3.9e-08M*	?	2.3e-08	?	?
CCC1(c2ccccc2)C(=O)NCNC1=O	i	1.2e-08M*!	i	3.4e-08	i	i
CNC(=O)c1cc2ccc(OC)cc2oc1=O	i	1.7e-08M*	i	1e-09	i	i
O=C1c2cccnc2C(=O)N1Cc1ccc(F)cc1	?	8.2e-08M*	i	1e-09	i	i
Fc1ccc(Br)cc1C1C=C(c2ccc(Br)s2)Nc2ncnn21 (stereo unspecified)	i	?	i	3.4e-09	i	i
